According to PubChem BioAssay AID435003 (Sanford-Burnham Center for Chemical Genomics, 2010):
About 1,700 (0.52%) of roughly 330,000 compounds were called active. What follows is part of a selection rich in actives, with near analogues and random picks from the rest. Values without a mark were called inactive. Rule as the data show it: active = inhibition above about 50%; inactive = the rest.

Experiment: inhibitors of induced NF-kB luciferase reporter, primary screen, TCR NF-kB activation inhibitor project, cell-based, luminescence, uHTS (AID 435003)
Details: Jurkat, PMA/ionomycin-induced NF-kB luciferase reporter, at 4 µM, active compounds read high

Structure (SMILES) | inhibition
Cc1ccsc1-c1nc(CSCC(=O)NCCN2CCCC2)c(C)o1 | -7.15%
COC(=O)Cc1[nH]n(-c2nc3ccccc3s2)c(=O)c1C(C)=Nc1ccc(OC)cc1 | 60.8% (active)
COc1ccc2[nH]c(C(=O)N/N=C/c3cc(OC)c(OC)c(OC)c3)cc2c1 | 17.7%
O=C(CSc1nnc(Nc2ccccc2F)s1)NC1CCCC1 | -19.9%
COCCn1cnc2c1c(=O)n(Cc1ccc(Br)cc1)c(=O)n2Cc1ccccc1 | 11%
O=[N+]([O-])c1ccc(N2CCNCC2)cc1NCc1cccnc1 | 1.76%
O=C(CCC1CCN(C(=O)c2cccc(Cl)c2F)CC1)Nc1ccccc1 | 2.28%
NS(=O)(=O)c1ccc(N=Cc2ccc(Br)s2)cc1 | 3.07%
CC(=O)Nc1ccc(Nc2c3ccccc3nc3ccccc23)cc1 | 61.6% (active)
Cn1nccc1C(=O)NC1CCCc2c1cnn2-c1ccccc1F (configuration not stated) | 62.9% (active)
CSc1n[nH]c(=S)n1N | 8.75%
CN(c1ccccc1)S(=O)(=O)c1ccc(Cl)c(C(=O)OCC(=O)NCc2ccco2)c1 | -10.7%
CC(N)C12CC3CC(CC(O)(C3)C1)C2 (configuration not stated) | 6.68%
O=C(O)/C=C/C(=O)NNc1ccc([N+](=O)[O-])cc1 | 9.38%
C=CCn1c(C)cc(C2=NNC(=NCC)SC2)c1C | 67.2% (active)
COc1ccc(C(=O)COC(=O)C(O)c2ccccc2)c(OC)c1 (configuration not stated) | 0.0915%
O=C(NNC(=O)C1CCCC1)c1ccc(F)cc1 | -13.7%
COc1ccc(-n2nnc3c(=O)n(CC(=O)OCc4ccccc4)cnc32)cc1 | -2.47%
COc1ccc(Cc2cc(-c3ccc(F)cc3)n[nH]c2=O)cc1 | -2.24%
CCCOc1ccc(C2NC(=O)NC(c3ccccc3)=C2C(C)=O)cc1OCC (configuration not stated) | 2.86%
Cc1ccc(O)c(NC(=O)COc2cc(C)ccc2C)c1 | 61.3% (active)
Cc1ccc(S(=O)(=O)Nc2ccc3ncccc3c2)cc1 | 16.8%
O=C(Nc1ccc(Br)cc1F)C1CC(=O)N(C2CCCCC2)C1 (configuration not stated) | -3.7%

Structure (SMILES) | inhibition
COc1ccc2[nH]c3nc(SCC(=O)NC4CC4)nnc3c2c1 | -17.7%
CCC(C)c1ccc(NC(=S)NCc2ccccn2)cc1 (configuration not stated) | -14.5%
O=C(CS(=O)(=O)Cc1ccccc1)Nc1cccnc1 | 7.62%
COc1ccc(Cc2nnc(N/N=C/c3ccccc3O)[nH]c2=O)cc1OC | 10.5%
Cc1ccc2c(=O)oc(N(C)C)nc2c1 | 1.31%
COC(c1ccccc1)c1nnc(CCC(=O)N2CCN(CCOc3ccccc3)CC2)o1 (configuration not stated) | 14.1%
Cc1ccc(F)cc1S(=O)(=O)Nc1cccc(C(=O)N2CCCC(C(N)=O)C2)c1 (configuration not stated) | 12.4%
Cc1ccc(-c2cc(=O)c3ccc(F)cc3[nH]2)cc1 | 14.5%
CCN(CC)CCCNC(=O)c1cc2c(=O)[nH]c3ccc(C)cc3c2s1 | -1.96%
CCN(CC)c1ccc(/C=N/NC(=O)c2cnccn2)c(O)c1 | 59.3% (active)
Cc1cccc(NS(=O)(=O)c2ccc(-c3cnc(C4CC4)o3)cc2)c1 | 54.1% (active)
COC(=O)c1ccc(C2CC(=O)Nc3cc(OC)c(OC)cc32)cc1 (configuration not stated) | 8.26%
CN(Cc1ccccc1)C(=O)CCNC(=O)Cn1cnc2ccccc2c1=O | -2.32%
Oc1ccccc1CN1CCN(C(c2ccccc2)c2ccccc2)CC1 | -10.4%
C=CCn1c(SCC(=O)NCC2CCCO2)nc2sc(C)c(C)c2c1=O (configuration not stated) | -2.81%
COC(=O)c1ccc(NC(=O)c2cc3c(CO)cnc(C)c3oc2=Nc2cccc(C(N)=O)c2)cc1 | -7.55%
Cc1cccc(OCC(=O)NC2CC(C)(C)NC(C)(C)C2)c1 | 23.8%
COc1cc(OC)nc(N/N=C(\c2ccccc2)c2ccncc2)n1 | -5.67%
O=C(NCC#CCSc1nnc(-c2cccc3ccccc23)o1)c1cccs1 | 51.4% (active)
CSc1nc2ccc(NC(=O)c3c(F)cccc3F)cc2s1 | -93.5%
Cc1c(/C=N\NC(=O)c2cc3ccccc3o2)c2ccccc2n1C | 67.3% (active)
COc1ccccc1CNC(=O)c1cc(=O)c2ccccc2o1 | -3.35%
O=C(NCc1ccc2c(c1)OCO2)c1cc([N+](=O)[O-])ccc1N1CCOCC1 | 60.2% (active)

Structure (SMILES) | inhibition
O=C(NC(C(=O)NCCN1CCOCC1)C12CC3CC(CC(C3)C1)C2)C1CCCCC1 (configuration not stated) | -4.81%
COc1ccc(C(C)=O)cc1CSc1nc2nc(C)cc(C)n2n1 | 5.26%
CCCOC(=O)c1[nH]c2c(c1C)C(=O)CC(c1cccs1)C2 (configuration not stated) | 60.8% (active)
C/C(=N\NC(=O)c1ccoc1C)c1ccccc1O | -29.9%
O=C(O)c1cc([N+](=O)[O-])c(Nc2cccc3ccccc23)c([N+](=O)[O-])c1 | -10.8%
CCn1c(SCc2ccccc2)nc2cc(OC)c(OC)cc2c1=O | -6.84%
COc1ccccc1C1CCN(c2ccc([N+](=O)[O-])cn2)CC1 | 1.45%
CCNC(=S)N(CCc1c(C)[nH]c2ccc(C)cc12)Cc1ccco1 | -0.351%
Cc1cc(Cl)ccc1NC(=S)N1CCC(C(N)=O)(N2CCCCC2)CC1 | 5.02%
CC(C)CC(=O)Nc1nnc(S(=O)(=O)N(C)c2ccc(Cl)cc2)s1 | 1.22%
CC(C)n1c(-c2ccncc2)n[nH]c1=S | 11.1%
COc1cc2c(cc1OC)CN(C(=O)c1cc(=O)c3ccccc3o1)CC2 | 50.7% (active)
Cc1ccc(S(=O)(=O)N2CCN(C(=O)Cc3sc(C)nc3-c3ccc(F)cc3)CC2)c(C)c1 | 0.534%
O=C(Nc1ccc(Cl)cc1)C1c2cccc[n+]2CC(=O)N1Cc1ccc2c(c1)OCO2 (configuration not stated) | -3.1%
CCOC(=O)c1ccc(NC(=O)Cn2cnc3cc(C)c(C)cc32)cc1 | 66.1% (active)
Oc1cccc(/C=N/Nc2ccc(Cl)nn2)c1O | 54.9% (active)
CC(=O)c1cc(-c2ccccc2)[nH]c1N1CCCC1 | 8.23%
Cc1cccc(C)c1NC(=O)CNC(=O)C1CCCC1 | -3.97%
COc1ccc(CCNC(=O)c2cnc(Cl)c(Cl)c2)cc1 | -35.5%
c1ccc(-n2cccc2)c(N2CCCCC2)c1 | 6.35%
CSc1nc(N(C)NC(=O)c2cccc(C)c2)c2ccccc2n1 | 57.7% (active)
Cc1ccc(S(=O)(=O)NC2CCCCCC2)cc1 | -18.9%
CC(C)(C)c1ccc(OC2=CS(=O)(=O)c3ccccc32)cc1 | -29.9%

Structure (SMILES) | inhibition
Cc1ccc(S(=O)(=O)NC(=O)Nc2nc(-c3ccc(F)c(F)c3)cs2)cc1 | -14.8%
Cc1noc(C)c1C(=O)N(CC(=O)NC1CCCC1)Cc1ccccc1F | -8.54%
CCN1CCN(c2ccc(NC(=O)c3cnccn3)cc2)CC1 | -79.3%
Cc1ccc(S(=O)(=O)N2CCCCC2)cc1C(=O)N(C)CC(=O)Nc1cccc(F)c1 | 0.943%
Nc1c(-c2ccc(F)cc2)cnn1C1CCS(=O)(=O)C1 (configuration not stated) | -7.3%
OCCNCc1cccc(OCc2ccccc2Cl)c1 | 4.83%
Cc1cc(N/N=C\c2ccc(Br)cc2)nc(-n2nc(C)cc2C)n1 | 27.2%
Cc1ccc(S(=O)(=O)N(C)C2(C)CCS(=O)(=O)C2)cc1 (configuration not stated) | 7.55%
COc1ccc(S(=O)(=O)Nc2ccc3c(c2)OCO3)cc1Cl | -1.75%
O=C(CSc1ncnc2scc(-c3ccccc3)c12)NCc1ccc2c(c1)OCO2 | 1.29%
COc1ccc(NC(=O)N(C)C[C@H]2Oc3ccc(NC(=O)C4CC4)cc3C(=O)N([C@H](C)CO)C[C@@H]2C)cc1 | -11.5%
COc1ccc(CC(=O)NCc2nnc(SCC(=O)Nc3nccs3)n2C)cc1 | -0.699%
Clc1cccc(Cl)c1OCCOCCNCc1ccccc1 | 61.5% (active)
Cc1c(Nc2nc3ccccc3nc2NS(=O)(=O)c2cccs2)c(=O)n(-c2ccccc2)n1C | -0.383%
C=CCn1c(SCC(=O)NCCCO)nc2sc3c(c2c1=O)CCC3 | 6.01%
C#CCSc1nnc(-c2sc3ccccc3c2Cl)o1 | -65.2%
N/C(=N\OC(=O)c1ccc2c(c1)OCO2)c1ccc(Br)cc1 | -102%
COc1ccc(C)c(Cn2c(-c3nonc3N)nc3ccccc32)c1 | 65.7% (active)
CC(C)Oc1ccc(/C=N/NC(=O)c2nnn(-c3nonc3N)c2CN(C)C2CCCCC2)cc1 | -10.3%
COc1ccc(NC(=O)C(C)N2c3cccc4cccc(c34)S2(=O)=O)c(OC)c1 (configuration not stated) | 21.7%
Cn1c2c(c(=O)n(C)c1=O)C(c1ccc(O)cc1)Nc1ccccc1O2 (configuration not stated) | 3.73%
COc1ccc(CCNC(=O)/C(C#N)=C2\N=C(NC(=O)c3cccs3)c3ccccc32)cc1 | -17.6%
C=CCN(c1ccc(C(N)=O)cc1)S(C)(=O)=O | -12.3%
